# Records with an inconclusive call do not appear. Active and inactive are the calls of the source. How the source made its calls, unless noted: active means hit-call score of the fitted dose curve at least 0.9, where 1 is the maximum; inactive means score below 0.9.
# Experiments:
# [1] = CCTE_Simmons_MITO_basal_resp_rate: CCTE's HepG2 Seahorse XF Respirometric Screening Assay at Basal Respiratory State, Simmons Lab (AID 2284001); conditions: actives raise or lower the signal
# Summary of the method: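 HepG2 cells were given test chemicals at 7 concentrations, 125 nM to 100 uM final, and oxygen consumption rate was read every 6 min (3 min mix, 3 min measure) over 72 min. Basal-phase OCR was fitted bidirectionally against DMSO.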
# [2] = CCTE_Simmons_MITO_inhib_resp_rate: CCTE's HepG2 Seahorse XF Respirometric Screening Assay at Inhibited Respiratory State [full ETC block], Simmons Lab (AID 2284006); conditions: actives raise or lower the signal
# Summary of the method: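 Compound injected onto HepG2 cells (125 nM–100 uM final, 7 points); FCCP then rotenone/antimycin A added. Oxygen consumption read every 6 min (3 min mix, 3 min measure) for 72 min. Inhibited-state OCR fitted against DMSO.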
# [3] = CCTE_Simmons_MITO_viability: CellTiter-Glo Viability Assessment for CCTE's HepG2 Seahorse XF Respirometric Screening Assay [post-hoc], Simmons Lab (AID 2284007; active means hit-call score of the fitted dose curve at least 0.9, where 1 is the maximum;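 on AC50: cells exposed to chemical for 90 min before the ATP read; actives lower ATP signal relative to DMSO baseline meaning reduced viability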)
# Summary of the method: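 After the Seahorse oxygen-consumption sequence (basal, FCCP, rotenone/antimycin A; 72 min total), HepG2 viability was scored as ATP content by bioluminescence. Chemicals ran at seven concentrations up to 100 uM final for 90 min.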
# [4] = CCTE_Harrill_HTTr_Viability_MCF7: CCTE's 6-hour Cell Viability Assessment for the High-Throughput Transcriptomics (HTTr) Platform, in MCF-7 cells cultured in DMEM + 10% fetal bovine serum, Harrill Lab (AID 2284010)
# Summary of the method: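 Cells were dosed with chemicals in an eight-point dilution series, imaged 6 hours later for propidium iodide uptake, and the endpoint was analyzed by bidirectional fitting against DMSO as negative control.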
# [5] = CCTE_Harrill_HTTr_Apoptosis_MCF7: CCTE's 6-hour Apoptosis Assessment for the High-Throughput Transcriptomics (HTTr) Platform, in MCF-7 cells cultured in DMEM + 10% fetal bovine serum, Harrill Lab (AID 2284011)
# Summary of the method: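 Apoptosis in MCF-7 cells grown in DMEM with 10% fetal bovine serum was scored after a six hour exposure by high content imaging of caspase-3/7 activation (CellEvent Caspase 3/7 Green), with DMSO serving as negative control and baseline.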
# [6] = CCTE_Harrill_HTTr_Viability_DMEM_24hr: (Pilot) CCTE's 24-hour Cell Viability Assessment for the High-Throughput Transcriptomics (HTTr) Platform, in MCF-7 cells cultured in DMEM + 10% fetal bovine serum, Harrill Lab (AID 2283975)
# Summary of the method: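 MCF-7 cells in DMEM with 10% FBS exposed for 24 hours to an eight-point dilution series. Membrane integrity by propidium iodide exclusion with high content imaging; bidirectional fit against DMSO.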
# [7] = CCTE_Harrill_HTTr_Viability_PRF_DMEM_6hr: (Pilot) CCTE's 6-hour Cell Viability Assessment for the High-Throughput Transcriptomics (HTTr) Platform, in MCF-7 cells cultured phenol red-free DMEM + 10% charcoal-stripped fetal bovine serum, Harrill Lab (AID 2283976)
# Summary of the method: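 MCF-7 cells in phenol red-free DMEM with 10% charcoal-stripped FBS exposed 6 hours to an eight-point dilution series. Propidium iodide exclusion imaged; curves fitted bidirectionally against DMSO.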
# [8] = CCTE_Harrill_HTTr_Viability_PRF_DMEM_12hr: (Pilot) CCTE's 12-hour Cell Viability Assessment for the High-Throughput Transcriptomics (HTTr) Platform, in MCF-7 cells cultured in phenol red-free DMEM + 10% charcoal-stripped fetal bovine serum, Harrill Lab (AID 2283977)
# Summary of the method: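 MCF-7 cells in phenol red-free DMEM with 10% charcoal-stripped FBS exposed 12 hours to an eight-point dilution series. Viability assessed by high-content imaging of propidium iodide exclusion; bidirectional fit versus DMSO.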
# [9] = CCTE_Harrill_HTTr_Viability_PRF_DMEM_24hr: (Pilot) CCTE's 24-hour Cell Viability Assessment for the High-Throughput Transcriptomics (HTTr) Platform, in MCF-7 cells cultured in phenol red-free DMEM + 10% charcoal-stripped fetal bovine serum, Harrill Lab (AID 2283980)
# Summary of the method: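 MCF-7 cells in phenol red-free DMEM with 10% charcoal-stripped FBS, eight-point dilution series, 24 h exposure. Membrane integrity by propidium iodide exclusion with high content imaging; bidirectional fit vs DMSO.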
# [10] = CCTE_Harrill_HTTr_Apoptosis_DMEM_6hr: (Pilot) CCTE's 6-hour Apoptosis Assessment for the High-Throughput Transcriptomics (HTTr) Platform, in MCF-7 cells cultured in DMEM + 10% fetal bovine serum, Harrill Lab (AID 2283981)
# Summary of the method: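 Caspase-3/7 activation read by high content imaging with CellEvent Caspase 3/7 Green in MCF-7 cells (DMEM + 10% FBS), 6 h after dosing; eight-point dilution series. Bidirectional fitting relative to DMSO baseline.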
# [11] = CCTE_Harrill_HTTr_Apoptosis_DMEM_12hr: (Pilot) CCTE's 12-hour Apoptosis Assessment for the High-Throughput Transcriptomics (HTTr) Platform, in MCF-7 cells cultured in DMEM + 10% fetal bovine serum, Harrill Lab (AID 2283982)
# Summary of the method: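 MCF-7 cells in DMEM + 10% FBS, exposed 12 h to an eight-point dilution series; caspase-3/7 activation imaged with CellEvent Green. Bidirectional fit versus DMSO.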
# [12] = CCTE_Harrill_HTTr_Apoptosis_DMEM_24hr: (Pilot) CCTE's 24-hour Apoptosis Assessment for the High-Throughput Transcriptomics (HTTr) Platform, in MCF-7 cells cultured in DMEM + 10% fetal bovine serum, Harrill Lab (AID 2283983)
# Summary of the method: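 MCF-7 cells in DMEM + 10% FBS, eight-point dilution series, 24 h exposure. Caspase-3/7 activation imaged by high-content imaging with CellEvent Caspase 3/7 Green. Bidirectional curve fitting against DMSO baseline.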
# [13] = CCTE_Harrill_HTTr_Apoptosis_PRF_DMEM_6hr: (Pilot) CCTE's 6-hour Apoptosis Assessment for the High-Throughput Transcriptomics (HTTr) Platform, in MCF-7 cells cultured phenol red-free DMEM + 10% charcoal-stripped fetal bovine serum, Harrill Lab (AID 2283984)
# Summary of the method: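 MCF-7 cells in phenol red-free DMEM + 10% charcoal-stripped FBS, eight-point dilution series, 6 h exposure. Caspase-3/7 activation imaged by high-content imaging with CellEvent Caspase 3/7 Green; bidirectional fit versus DMSO baseline.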
# [14] = CCTE_Harrill_HTTr_Apoptosis_PRF_DMEM_24hr: (Pilot) CCTE's 24-hour Apoptosis Assessment for the High-Throughput Transcriptomics (HTTr) Platform, in MCF-7 cells cultured in phenol red-free DMEM + 10% charcoal-stripped fetal bovine serum, Harrill Lab (AID 2283986)
# Summary of the method: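 MCF-7 cells in phenol red-free DMEM with 10% charcoal-stripped FBS, exposed 24 h across an eight-point dilution series. Caspase-3/7 activation imaged with CellEvent Green by high content imaging; bidirectional fitting against DMSO.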
# [15] = CCTE_Shafer_MEA_acute_spike_number: CCTE's Neural Acute Assay for Total Number of Spikes, Shafer Lab (AID 2284008);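 on AC50: curve fitted for decrease in spike count so AC50 reflects inhibitors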
# Summary of the method: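 Using an adaptive detector set to 8x rms noise, spikes were counted in 40-min windows before and after compound addition (0.03-40 uM) to rat cortical networks at 37 C; the well-level change from baseline was analysed relative to DMSO.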
# [16] = CCTE_Shafer_MEA_acute_firing_rate_mean: CCTE's Neural Acute Assay for Mean Firing Rate, Shafer Lab (AID 2284009);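 further: analyzed for loss of signal so actives lower firing rate relative to DMSO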
# Summary of the method: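 Read-out: well-mean spike rate (spikes/recording length/electrodes), % change from 40 min pre-dose baseline to 40 min with compound. Rat cortical cultures, DIV 13 or 15, 37 C; 0.03-40 uM; DMSO as negative control.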
smiles,measurement,setting,value
CC(C)(O)c1ccc(CNC(=O)c2cccnc2Oc2ccc3nonc3c2)cc1,outcome,[1],inactive
same,outcome,[2],inactive
same,outcome,[3],inactive
same,outcome,[4],inactive
same,outcome,[5],inactive
CC1(C)NC(=O)N(c2ccc([N+](=O)[O-])c(C(F)(F)F)c2)C1=O,outcome,[6],inactive
same,outcome,[7],inactive
same,outcome,[8],inactive
same,outcome,[9],inactive
same,outcome,[10],inactive
same,outcome,[11],inactive
same,outcome,[12],inactive
same,outcome,[13],inactive
same,outcome,[14],inactive
same,AC50,[1],37.2 µM (active)
same,outcome,[2],inactive
same,outcome,[3],inactive
same,outcome,[4],inactive
same,outcome,[5],inactive
CN1C(=O)N(c2ccccc2Br)Cc2cnc(Nc3ccc4c(c3)OCC(CO)O4)nc21 (centres undefined),AC50,[1],35.1 µM (active)
same,outcome,[2],inactive
same,AC50,[3],33.7 µM (active)
same,outcome,[4],inactive
same,outcome,[5],inactive
C[C@]12CC[C@@H]3c4ccc(O)cc4CC[C@H]3[C@@H]1CC[C@H]2O,AC50,[1],36.1 µM (active)
same,outcome,[2],inactive
same,outcome,[3],inactive
same,outcome,[15],inactive
same,outcome,[16],inactive
same,outcome,[4],inactive
same,outcome,[5],inactive
O=C(O)c1ccccc1-n1cc(C(=O)O)c(=O)c2cc(Nc3c(F)cc(F)cc3Cl)c(Cl)cc21,outcome,[15],inactive
same,outcome,[16],inactive
same,outcome,[4],inactive
same,outcome,[5],inactive
Clc1ccccc1C(c1ccccc1)(c1ccccc1)n1ccnc1,AC50,[15],5.01 µM (active)
same,AC50,[16],5.03 µM (active)
same,outcome,[4],inactive
same,outcome,[5],inactive
O=C1O[C@H]([C@@H](O)CO)C(O)=C1O,outcome,[15],inactive
same,outcome,[16],inactive
same,outcome,[4],inactive
same,outcome,[5],inactive
CCCCCCCC[Si](OCC)(OCC)OCC,outcome,[4],inactive
same,outcome,[5],inactive
C[C@]12CC[C@@H]3c4ccc(O)cc4CC[C@H]3[C@@H]1CCC2=O,outcome,[4],inactive
same,outcome,[5],inactive
Cc1ccc2oc(CN(Cc3ccccc3)C(=O)Nc3c(F)cc(F)cc3F)c(-c3ccc(Cl)cc3)c2c1,outcome,[4],inactive
same,outcome,[5],inactive
CCCCCCCCOc1ccc(C(=O)c2ccccc2)c(O)c1,outcome,[4],inactive
same,outcome,[5],inactive
c1ccc2n[nH]nc2c1,outcome,[15],inactive
same,outcome,[16],inactive
CCCCCc1ccc(N)cc1,outcome,[4],inactive
same,outcome,[5],inactive
CC1=CC(=O)/C(=C(/C)O)C(=O)O1,outcome,[15],inactive
same,outcome,[16],inactive
CCO[Si](CCCNC(N)=O)(OCC)OCC,outcome,[4],inactive
same,outcome,[5],inactive
CN1C(=O)CC[C@H]1c1cccnc1,outcome,[15],inactive
same,outcome,[16],inactive
same,outcome,[4],inactive
same,outcome,[5],inactive
CCOC(=O)O[C@H](C)OC(=O)c1ccc2c(c1)cc(C(=O)NC1CCN(C(C)C)CC1)n2Cc1cc(-c2ccc(Cl)s2)on1,AC50,[4],76.7 µM (active)
same,AC50,[5],72.2 µM (active)
CCN(CC)C(=O)c1cc(S(=O)(=O)Cc2ccccc2)c(N2CCC(c3ccccc3)CC2)cc1N(CC)CCN(C)C,AC50,[15],3.04 µM (active)
same,AC50,[16],3.04 µM (active)
same,outcome,[4],inactive
same,outcome,[5],inactive
Cc1cccc2ccccc12,outcome,[4],inactive
same,outcome,[5],inactive
CCN(Cc1cccc(S(=O)(=O)O)c1)c1ccc(C(=C2C=CC(=[N+](CC)Cc3cccc(S(=O)(=O)O)c3)C=C2)c2ccccc2S(=O)(=O)[O-])cc1,outcome,[15],inactive
same,outcome,[16],inactive
same,outcome,[4],inactive
same,outcome,[5],inactive
Oc1ccccc1,outcome,[4],inactive
same,outcome,[5],inactive
CC[C@@H]1C[C@H](N(Cc2cc(C(F)(F)F)cc(C(F)(F)F)c2)C(C)=O)c2cc(C(F)(F)F)ccc2N1C(=O)OC(C)C,outcome,[15],inactive
same,outcome,[16],inactive
same,outcome,[4],inactive
same,outcome,[5],inactive
CCCCOC(=O)CC(CC(=O)OCCCC)(OC(C)=O)C(=O)OCCCC,outcome,[4],inactive
same,outcome,[5],inactive
Cc1cn([C@H]2C[C@H](N=[N+]=[N-])[C@@H](CO)O2)c(=O)[nH]c1=O,outcome,[15],inactive
same,outcome,[16],inactive
same,outcome,[4],inactive
same,outcome,[5],inactive
COc1ccc2cc(S(=O)(=O)N[C@H](CC(=O)N[C@H](Cc3ccc(CN4[C@H](C)CCC[C@@H]4C)cc3)C(=O)N(C)C(C)C)c3ccc4c(c3)OCO4)ccc2c1,outcome,[4],inactive
same,outcome,[5],inactive
c1ccc2ccccc2c1,outcome,[4],inactive
same,outcome,[5],inactive
COc1cccc([C@H](O)C2CCN(CCc3ccc(F)cc3)CC2)c1OC,AC50,[15],2.87 µM (active)
same,AC50,[16],2.87 µM (active)
same,outcome,[4],inactive
same,outcome,[5],inactive
Clc1cc(Cl)c2c(c1)N=C1CCCCCN1C2,outcome,[4],inactive
same,outcome,[5],inactive
O=c1[nH]sc2ccccc12,AC50,[15],0.0259 µM (active)
same,AC50,[16],0.0286 µM (active)
same,outcome,[4],inactive
same,outcome,[5],inactive
CC[C@H](NC(=O)c1cc(F)ccc1NS(=O)(=O)c1cccc2cccnc12)c1ccccc1,outcome,[4],inactive
same,outcome,[5],inactive
Cc1ncc(CO)c(CO)c1O,outcome,[4],inactive
same,outcome,[5],inactive
CCCCCCCCCCCC[N+](C)(C)C,outcome,[2],inactive
same,outcome,[3],inactive
same,outcome,[4],inactive
same,outcome,[5],inactive
CC(O)CC(C)(C)O (centres undefined),outcome,[15],inactive
same,outcome,[16],inactive
same,outcome,[4],inactive
same,outcome,[5],inactive
CCCCCCCCCCCCO,outcome,[15],inactive
same,outcome,[16],inactive
same,outcome,[4],inactive
same,outcome,[5],inactive
CCCOC(=O)c1cc(O)c(O)c(O)c1,outcome,[4],inactive
same,outcome,[5],inactive

# From PubChem BioAssay (EPA / NIEHS)
